In the supplement of paper PMC6522484:
“And” between values parts separate entries of the source, which are not always exact repeats. Equal values may be shown once. ± gives the standard deviation of the averaged measurements.

Legend:
DLD1 [1] = assay: cell viability (CellTiter-Glo) relative to plate median (fraction of plate median); higher = more viable cells; conditions: 5 µM; treatment time 24 h; reporter: 7TFP
In short: (§1)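 Colorectal cancer cell lines stably transduced with lentiviral TCF/Wnt firefly luciferase reporters (7TFP or TCF4/Wnt) were seeded in 384-well plates. 24 h later they received library compounds at a final 5 µM for 24 h. Parallel plates were read for firefly luciferase or CellTiterGlo luminescence on a Tecan F500 reader. Each well's signal was normalised to the plate median (webcellHTS2, additive, no log transformation), and the mean of two independent replicates is reported.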

HCT116 = assay: as above; conditions: 5 µM; treatment time 24 h; reporter: TCF4/Wnt
In short: as §1

SW480 [2] = assay: as above; conditions: 5 µM; treatment time 24 h; reporter: 7TFP
In short: as §1

DLD1 [3] = assay: TCF/Wnt firefly luciferase reporter signal relative to plate median (fraction of plate median); higher = higher Wnt reporter signal; conditions: 5 µM; treatment time 24 h; reporter: 7TFP
In short: as §1

SW480 [4] = assay: as above; conditions: 5 µM; treatment time 24 h; reporter: 7TFP
In short: as §1

O=c1cccc2ccc(O)c(O)c2c1O
cell viability (DLD1 [1]): 0.975 ± 0.012
cell viability (HCT116): 0.994 ± 0.11
cell viability (SW480 [2]): 0.966 ± 0.033
TCF/Wnt firefly luciferase reporter signal (DLD1 [3]): 0.994 ± 0.079
TCF/Wnt firefly luciferase reporter signal (SW480 [4]): 1.06 ± 0.042

Nc1ncn([C@@H]2O[C@H](CO)[C@@H](O)[C@H]2O)c(=O)n1
cell viability (DLD1 [1]): 0.992 ± 0.011
cell viability (HCT116): 0.945 ± 0.035
cell viability (SW480 [2]): 1.07 ± 0.092
TCF/Wnt firefly luciferase reporter signal (DLD1 [3]): 1.01 ± 0.13
TCF/Wnt firefly luciferase reporter signal (SW480 [4]): 1.085 ± 0.0071

CCOC(=O)CCC(=O)O[C@H]1[C@H](O[C@@H]2[C@@H](C)[C@H](O[C@H]3C[C@@](C)(OC)[C@@H](O)[C@H](C)O3)[C@@H](C)C(=O)O[C@H](CC)[C@@](C)(O)[C@H](O)[C@@H](C)C(=O)[C@H](C)C[C@@]2(C)O)O[C@H](C)C[C@@H]1N(C)C
cell viability (DLD1 [1]): 1.065 ± 0.0071
cell viability (HCT116): 1.01 ± 0.096
cell viability (SW480 [2]): 1.01 ± 0.021
TCF/Wnt firefly luciferase reporter signal (DLD1 [3]): 1.005 ± 0.0071
TCF/Wnt firefly luciferase reporter signal (SW480 [4]): 0.94 ± 0.025

O=C1[C@H](CC[C@H](O)c2ccc(F)cc2)[C@@H](c2ccc(O)cc2)N1c1ccc(F)cc1
cell viability (DLD1 [1]): 0.828 ± 0.15
cell viability (HCT116): 1.01 ± 0.063
cell viability (SW480 [2]): 0.961 ± 0.084
TCF/Wnt firefly luciferase reporter signal (DLD1 [3]): 0.952 ± 0.17
TCF/Wnt firefly luciferase reporter signal (SW480 [4]): 0.919 ± 0.11

CC(C)=CCC[C@@H](C)[C@H]1CC[C@@]2(C)C3=C(CC[C@]12C)[C@@]1(C)CC[C@H](O)C(C)(C)[C@@H]1CC3
cell viability (DLD1 [1]): 1 ± 0.029
cell viability (HCT116): 1.01 ± 0.12
cell viability (SW480 [2]): 0.994 ± 0.0085
TCF/Wnt firefly luciferase reporter signal (DLD1 [3]): 0.952 ± 0.023
TCF/Wnt firefly luciferase reporter signal (SW480 [4]): 0.83 ± 0.05

Cc1coc2c1C(=O)C(=O)c1c-2ccc2c1CCCC2(C)C
cell viability (DLD1 [1]): 1.03 ± 0.043
cell viability (HCT116): 0.999 ± 0.016
cell viability (SW480 [2]): 1.05 ± 0.028
TCF/Wnt firefly luciferase reporter signal (DLD1 [3]): 0.785 ± 0.064
TCF/Wnt firefly luciferase reporter signal (SW480 [4]): 0.994 ± 0.14

CCOC(=O)c1ncn2c1CN(C)C(=O)c1cc(F)ccc1-2
cell viability (DLD1 [1]): 0.944 ± 0.045
cell viability (HCT116): 1.03
cell viability (SW480 [2]): 0.952 ± 0.025
TCF/Wnt firefly luciferase reporter signal (DLD1 [3]): 0.996 ± 0.02
TCF/Wnt firefly luciferase reporter signal (SW480 [4]): 0.993 ± 0.0099

C[N+](C)(C)CCCCCC[N+](C)(C)C
cell viability (DLD1 [1]): 1.01 ± 0.027
cell viability (HCT116): 0.903 ± 0.022
cell viability (SW480 [2]): 0.93 ± 0.072
TCF/Wnt firefly luciferase reporter signal (DLD1 [3]): 1.09 ± 0.21
TCF/Wnt firefly luciferase reporter signal (SW480 [4]): 1.1 ± 0.11

CN1CCC(OC(c2ccccc2)c2ccccc2)CC1
cell viability (DLD1 [1]): 0.969 ± 0.044
cell viability (HCT116): 1.02 ± 0.014
cell viability (SW480 [2]): 0.979 ± 0.024
TCF/Wnt firefly luciferase reporter signal (DLD1 [3]): 1.12 ± 0.13
TCF/Wnt firefly luciferase reporter signal (SW480 [4]): 1.16 ± 0.092

CCCCNc1cc(C(=O)O)cc(S(N)(=O)=O)c1Oc1ccccc1
cell viability (DLD1 [1]): 1.015 ± 0.0071
cell viability (HCT116): 0.947 ± 0.022
cell viability (SW480 [2]): 1.04 ± 0.035
TCF/Wnt firefly luciferase reporter signal (DLD1 [3]): 1.03 ± 0.16
TCF/Wnt firefly luciferase reporter signal (SW480 [4]): 1.06 ± 0.057

OCc1c[nH]c2ccccc12
cell viability (DLD1 [1]): 1.01
cell viability (HCT116): 0.93 ± 0.03
cell viability (SW480 [2]): 0.948 ± 0.042
TCF/Wnt firefly luciferase reporter signal (DLD1 [3]): 1.06 ± 0.064
TCF/Wnt firefly luciferase reporter signal (SW480 [4]): 0.992 ± 0.026

CN1CCC[C@@H]1CCO[C@](C)(c1ccccc1)c1ccc(Cl)cc1
cell viability (DLD1 [1]): 0.982 ± 0.096
cell viability (HCT116): 0.917 ± 0.018
cell viability (SW480 [2]): 1.05 ± 0.042
TCF/Wnt firefly luciferase reporter signal (DLD1 [3]): 0.913 ± 0.19
TCF/Wnt firefly luciferase reporter signal (SW480 [4]): 0.87 ± 0.041

COc1ccc(-c2coc3cc(O)ccc3c2=O)cc1
cell viability (DLD1 [1]): 1.01 ± 0.071
cell viability (HCT116): 1.01 ± 0.15
cell viability (SW480 [2]): 0.9355 ± 0.00071
TCF/Wnt firefly luciferase reporter signal (DLD1 [3]): 0.998 ± 0.046
TCF/Wnt firefly luciferase reporter signal (SW480 [4]): 0.972 ± 0.069

CC(=O)O[C@H]1C(=O)[C@@]2(C)[C@H]([C@H](OC(=O)c3ccccc3)[C@]3(O)C[C@H](OC(=O)[C@H](O)[C@@H](NC(=O)c4ccccc4)c4ccccc4)C(C)=C1C3(C)C)[C@]1(OC(C)=O)CO[C@@H]1C[C@@H]2O
cell viability (DLD1 [1]): 0.901 ± 0.03
cell viability (HCT116): 0.498 ± 0.016
cell viability (SW480 [2]): 1.11 ± 0.092
TCF/Wnt firefly luciferase reporter signal (DLD1 [3]): 0.792 ± 0.27
TCF/Wnt firefly luciferase reporter signal (SW480 [4]): 0.755 ± 0.23

CN1CCC(=C2c3ccccc3CCc3sccc32)CC1
cell viability (DLD1 [1]): 1.07 ± 0.014
cell viability (HCT116): 1.14 ± 0.17
cell viability (SW480 [2]): 1.1 ± 0.064
TCF/Wnt firefly luciferase reporter signal (DLD1 [3]): 1.05 ± 0.11
TCF/Wnt firefly luciferase reporter signal (SW480 [4]): 0.934 ± 0.061

C=CC(C1=CC(=O)C(OC)=CC1=O)c1ccc(O)cc1 (stereo not given)
cell viability (DLD1 [1]): 1.01
cell viability (HCT116): 1.1 ± 0.021
cell viability (SW480 [2]): 1.02
TCF/Wnt firefly luciferase reporter signal (DLD1 [3]): 0.879 ± 0.0028
TCF/Wnt firefly luciferase reporter signal (SW480 [4]): 0.877 ± 0.12

CC(CN(C)C)CN1c2ccccc2CCc2ccccc21 (stereo not given)
cell viability (DLD1 [1]): 1 ± 0.021
cell viability (HCT116): 0.929 ± 0.055
cell viability (SW480 [2]): 1.05 ± 0.086
TCF/Wnt firefly luciferase reporter signal (DLD1 [3]): 0.93 ± 0.097
TCF/Wnt firefly luciferase reporter signal (SW480 [4]): 1.13 ± 0.099

COC(=O)CCCOc1ccc(Cl)cc1Cl
cell viability (DLD1 [1]): 0.984 ± 0.093
cell viability (HCT116): 1.02 ± 0.11
cell viability (SW480 [2]): 0.965 ± 0.05
TCF/Wnt firefly luciferase reporter signal (DLD1 [3]): 1.1 ± 0.099
TCF/Wnt firefly luciferase reporter signal (SW480 [4]): 0.9 ± 0.23

CC(=O)N[C@@H](CC(C)C)C(=O)O
cell viability (DLD1 [1]): 1.04 ± 0.014
cell viability (HCT116): 1.04 ± 0.093
cell viability (SW480 [2]): 0.966 ± 0.062
TCF/Wnt firefly luciferase reporter signal (DLD1 [3]): 1.03 ± 0.18
TCF/Wnt firefly luciferase reporter signal (SW480 [4]): 1.13 ± 0.057

C/C(=C\C(=O)OCCCCCCCCC(=O)O)C[C@@H]1OC[C@H](C[C@@H]2O[C@H]2[C@@H](C)[C@H](C)O)[C@@H](O)[C@H]1O
cell viability (DLD1 [1]): 0.973 ± 0.052
cell viability (HCT116): 1 ± 0.025
cell viability (SW480 [2]): 0.939 ± 0.017
TCF/Wnt firefly luciferase reporter signal (DLD1 [3]): 0.9545 ± 0.0021
TCF/Wnt firefly luciferase reporter signal (SW480 [4]): 1.03 ± 0.028

Clc1ccc(COC(Cn2ccnc2)c2ccc(Cl)cc2Cl)c(Cl)c1 (stereo not given)
cell viability (DLD1 [1]): 0.964 ± 0.042
cell viability (HCT116): 1.01 ± 0.014
cell viability (SW480 [2]): 0.973 ± 0.0099
TCF/Wnt firefly luciferase reporter signal (DLD1 [3]): 1.04 ± 0.11
TCF/Wnt firefly luciferase reporter signal (SW480 [4]): 1.04 ± 0.12

COc1cccc2c1C(=O)c1c(O)c3c(c(O)c1C2=O)C[C@@](O)(C(=O)CO)C[C@@H]3O[C@H]1C[C@H](N)[C@H](O)[C@H](C)O1
cell viability (DLD1 [1]): 1.04 ± 0.059
cell viability (HCT116): 0.67 ± 0.22
cell viability (SW480 [2]): 1.08 ± 0.035
TCF/Wnt firefly luciferase reporter signal (DLD1 [3]): 1.09 ± 0.099
TCF/Wnt firefly luciferase reporter signal (SW480 [4]): 0.682 ± 0.11

NC(C(=O)O)C(O)C(=O)O (stereo not drawn) [d,l-threo-3-HYDROXYASPARTIC ACID]
cell viability (DLD1 [1]): 0.923 ± 0.036
cell viability (HCT116): 1.09 ± 0.11
cell viability (SW480 [2]): 0.949 ± 0.044
TCF/Wnt firefly luciferase reporter signal (DLD1 [3]): 1.14 ± 0.27
TCF/Wnt firefly luciferase reporter signal (SW480 [4]): 1.15 ± 0.064

CC1(C)C2CC(=O)O[C@@]3(C)C4=CC(=O)O[C@@H](c5ccoc5)[C@]4(C)CCC3[C@@]2(C)C=C[C@H]1O (stereo not given in full)
cell viability (DLD1 [1]): 0.95 ± 0.065
cell viability (HCT116): 1.03 ± 0.047
cell viability (SW480 [2]): 0.993 ± 0.024
TCF/Wnt firefly luciferase reporter signal (DLD1 [3]): 1.05 ± 0.11
TCF/Wnt firefly luciferase reporter signal (SW480 [4]): 1.04 ± 0.16

CC(=O)O[C@@H]1C2=C(C)C=C(O2)[C@H]2O[C@]2(C)C[C@H]2C=C(C(=O)O2)[C@H](OC(C)=O)CC1[C@@]1(C)CO1 (stereo not given in full) [bipinnatin H]
cell viability (DLD1 [1]): 1.1 ± 0.13
cell viability (HCT116): 1.08 ± 0.17
cell viability (SW480 [2]): 0.984 ± 0.023
TCF/Wnt firefly luciferase reporter signal (DLD1 [3]): 0.897 ± 0.16
TCF/Wnt firefly luciferase reporter signal (SW480 [4]): 0.7915 ± 0.0021

Oc1cc(O)c2c(c1)O[C@H](c1ccc(O)c(O)c1)[C@H](O)C2
cell viability (DLD1 [1]): 0.953 and 0.936
cell viability (HCT116): 1.03 and 0.956
cell viability (SW480 [2]): 1.01 and 1.06
TCF/Wnt firefly luciferase reporter signal (DLD1 [3]): 0.934 and 1.07
TCF/Wnt firefly luciferase reporter signal (SW480 [4]): 0.985 and 1.08

CCN(CC)CCNC(=O)COc1ccc(OC)cc1
cell viability (DLD1 [1]): 0.875 ± 0.03
cell viability (HCT116): 0.928 ± 0.035
cell viability (SW480 [2]): 0.973 ± 0.038
TCF/Wnt firefly luciferase reporter signal (DLD1 [3]): 1.09 ± 0.064
TCF/Wnt firefly luciferase reporter signal (SW480 [4]): 1.02 ± 0.029

COc1ccc(-c2oc3cc(O[C@@H]4O[C@H](CO)[C@@H](O)[C@H](O)[C@H]4O)c(OC)c(O)c3c(=O)c2OC)cc1O
cell viability (DLD1 [1]): 1.05 ± 0.057
cell viability (HCT116): 1.19 ± 0.17
cell viability (SW480 [2]): 1
TCF/Wnt firefly luciferase reporter signal (DLD1 [3]): 1.05 ± 0.035
TCF/Wnt firefly luciferase reporter signal (SW480 [4]): 1.02 ± 0.11

COc1ccc(-c2cc(=O)c3c(OC(C)=O)cc(OC(C)=O)cc3o2)cc1
cell viability (DLD1 [1]): 1.04 ± 0.064
cell viability (HCT116): 1.07 ± 0.13
cell viability (SW480 [2]): 1.17 ± 0.057
TCF/Wnt firefly luciferase reporter signal (DLD1 [3]): 1.09
TCF/Wnt firefly luciferase reporter signal (SW480 [4]): 1.21 ± 0.092
